# Data published in PubChem BioAssay AID1259418 (Broad Institute, 2018).
# Screen size: about 3,400 compounds; about 840 (25%) were called active. Inconclusive results (about 11%) are left out. These entries were drawn from the full list. Potency and affinity values are given separately. A number with no mark means an inactive call.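 How the source made its calls: active means fitted half-maximal concentration of signal decrease at or below twice the sample's top tested concentration; inconclusive means flat curve between -70 and -30 percent, or poor fit; inactive means flat within 30 percent, signal rise, or potency above limit.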
# Test: T. gondii growth inhibition with IFN-gamma, dose response, cell-based, ME49Luc, HeLa, luciferase, 72 h (AID 1259418)
# Conditions: T. gondii ME49Luc in IFN-y HeLa, stronger effect = lower value, -100% = high-dose IFN-γ control wells; at 19.5 µM unless noted
row,SMILES,max activity
1,O=C(Nc1ccccc1)Nc1ccc(-c2nc(-c3ccccc3)co2)cc1,51.3%
2,COc1cccc(-c2nc3c(s2)CN(S(=O)(=O)c2ccc(OC)c(OC)c2)CC3)c1,6.21% [at 10 µM]
3,COc1ccccc1-c1nc(C)c(-c2ccc(SCc3ccc(C)cc3)nn2)s1,-14.3%
4,COc1ccc(C(=O)N2CCC[C@@H]2C(=O)NCCc2csc(-c3ccccc3)n2)cc1,-13.9%
5,CCc1ccc(S(=O)(=O)N2CCc3nc(-c4ccc(OC)cc4)sc3C2)cc1,9.57%
6,CCOc1ccc(CC(=O)N2CCC3(CC2)Nc2ccc(C)c(C)c2-n2cccc23)cc1OCC,-7.59% [at 0.35 µM]
7,CCC(CC)C(=O)N1CCC(C(=O)NCCc2csc(-c3ccccc3)n2)CC1,5.84% [at 5 µM]
8,COc1ccc(C(=O)Nc2ccc3c(c2)CCC(=O)N3C)c(C)c1,42.4%
9,COc1cccc(C#Cc2ccc([C@H]3[C@@H](C#N)N(C(=O)c4ccccn4)[C@@H]3CO)cc2)c1,11.2% [at 10 µM]
10,N#C[C@H]1[C@H](c2ccc(C#Cc3ccccc3F)cc2)[C@@H](CO)N1C(=O)c1cccnc1,-13.1% [at 2.35 µM]
11,CCOC(=O)C1CCC(CNC(=O)Nc2ccc(-c3nc(-c4ccccc4)co3)cc2)CC1 (centres undefined),-11.7% [at 5 µM]
12,N#CCSC1=Nc2ccccc2C2=NC(CC(=O)NCc3ccc(F)cc3)C(=O)N12 (centres undefined),44.3%
13,O=S(=O)(c1ccc2c(c1)CCCC2)N1CCC2(CC1)NCCN=C2NCc1cc(F)cc(F)c1,16.7%
14,Cc1cccc(CNC2=NCCNC23CCN(S(=O)(=O)c2ccc4c(c2)CCCC4)CC3)c1,20.3% [at 10 µM]
15,COc1ccc(CNC2=NCCNC23CCN(S(=O)(=O)c2ccc4c(c2)CCCC4)CC3)cc1,-31.9%
16,Cc1nc(-c2ccc(F)cc2)sc1-c1ccc(SCc2cccc3ccccc23)nn1,-8.89% [at 10 µM]
17,COc1ccccc1-c1nc(C)c(-c2ccc(SCc3cc(C)ccc3C)nn2)s1,-11.2% [at 0.35 µM]
18,Cc1ccc(-c2coc(-c3ccc(NC(=O)C4CCCCC4)cc3)n2)c(C)c1,-13.8%
19,Cc1oc(-c2cccc(Cl)c2)nc1Cn1nnc(-c2nc(-c3ccncc3)no2)c1C,-5.43% [at 1.35 µM]
20,COc1ccc(-c2nc(Nc3cccc(SC)c3)c3ccccc3n2)cc1,8.11% [at 0.35 µM]
21,COC(=O)c1ccc(NC(=O)Nc2ccc(-c3nc(-c4cc(C)ccc4C)co3)cc2)cc1,-6.97% [at 0.68 µM]
22,COc1ccc2c(c1)NC1(CCN(C(=O)Cc3ccc(F)cc3)CC1)c1cccn1-2,12.9% [at 0.35 µM]
23,CCn1cc(NC(=O)c2cccc(CN3C[C@@H](C)O[C@@H](C)C3)c2)nn1,30.6%
24,CC(C)CN(C[C@@H](O)[C@H](Cc1ccccc1)NC(=O)O[C@H]1CO[C@H]2OCC[C@H]21)S(=O)(=O)c1ccc(N)cc1,7.57%
25,CCc1nc(OCC(=O)Nc2cccc(OC)c2)c2ccccc2n1,13.8% [at 0.16 µM]

row,SMILES,max activity
1,O=C(c1ccc2c(=O)n(CCC3=CCCCC3)c(=S)[nH]c2c1)N1CCC(O)(c2cccc(C(F)(F)F)c2)CC1,-24.9% [at 10 µM]
2,O=C(CCCCCn1c(=S)[nH]c2cc3c(cc2c1=O)OCO3)N1CCC(O)(c2cccc(C(F)(F)F)c2)CC1,-29.1% [at 10 µM]
3,Cc1cccc(C2=NC3(CCN(C(=O)c4ccc(C(C)(C)C)cc4)CC3)NC2=O)c1,16.7% [at 2.6 µM]
4,CCCn1c(=S)[nH]c2cc(C(=O)N3CCC(O)(c4cccc(C(F)(F)F)c4)CC3)ccc2c1=O,18.8% [at 0.16 µM]
5,COc1ccccc1-c1nc(Cn2nnc(-c3nc(-c4ccccn4)no3)c2C)c(C)o1,50.4%
6,C=CCN1C(=O)CC[C@H]2[C@@H]1CCN2S(=O)(=O)CC,48.3%
7,Cc1ccc(CSc2ccc(-c3sc(-c4ccc(F)cc4)nc3C)nn2)cc1,12.3% [at 0.16 µM]
8,Cc1cc(C)c2c(=O)n(Cc3nc(-c4ccc(C(C)C)cc4)oc3C)c(=O)n(-c3ccccc3)c2n1,-13.2% [at 5 µM]
9,CCCN1CCc2nc(SCc3nc(-c4cccc(Cl)c4)oc3C)[nH]c(=O)c2C1,10.2% [at 0.68 µM]
10,COCC1COCCC12CCN(C(=O)c1ccc(C)nc1)CC2 (centres undefined),18.7%
11,Cc1ccc(NC(=O)N2CCc3nc(-c4ccccc4)sc3C2)cc1C,-7.49% [at 2.6 µM]
12,Cc1cccc(-c2nc(Cn3nnc(-c4nc(-c5cccc(C(F)(F)F)c5)no4)c3C)c(C)o2)c1,8.75% [at 1.35 µM]
13,O=C(Nc1ccc(-c2nc(-c3ccccc3)co2)cc1)Nc1ccc2c(c1)OCO2,19.1% [at 0.16 µM]
14,Cc1ccccc1NC(=O)CN1CCC2(CC1)N=C(c1ccc(Cl)cc1)C(=O)N2,-13.7% [at 1.35 µM]
15,CCn1nnc2c(NCCSc3c[nH]c4ccccc34)ncnc21,-13.5% [at 0.68 µM]
16,O=C(NCCc1c[nH]c2ccccc12)C1CCN(c2ncnc3c2oc2ccccc23)CC1,11.9% [at 0.68 µM]
17,COc1ccc(-n2ncc3c(NC4CCCCCCCCCCC4)ncnc32)cc1,21.4% [at 1.35 µM]
18,COc1ccc(-c2nc(N3CCN(c4ccc(F)cc4)CC3)c3ccccc3n2)cc1,13.7% [at 10 µM]
19,Cc1cccc(-c2nc(CSc3nc4c(c(=O)[nH]3)CN(Cc3ccc(Cl)cc3)CC4)c(C)o2)c1,23.2% [at 0.16 µM]
20,O=S(=O)(c1ccc(Cl)s1)N1CCC2(CC1)NCCN=C2NC1CCCC1,13.4%
21,O=S(=O)(c1cccs1)N1CCC2(CC1)NCCN=C2NCc1ccccc1F,-35.7%
22,COc1ccccc1CNC1=NCCNC12CCN(S(=O)(=O)c1cccs1)CC2,-16.5% [at 0.68 µM]
23,CCc1ccc(S(=O)(=O)N2CCC3(CC2)NCCN=C3NCc2ccccc2OC)cc1,11.2% [at 0.16 µM]
24,COC[C@H]1CN(CC2CC2)C[C@@]12CCN(CCc1ccccc1)C2,24%
25,CCCN1CCc2nc(SCc3nc(-c4ccc(OC)cc4OC)oc3C)[nH]c(=O)c2C1,66.7%

row,SMILES,max activity
1,COc1ccc(-c2nc(Nc3ccc(C)c(C)c3)c3ccccc3n2)cc1,21.6% [at 0.16 µM]
2,CC1(C)C2CCC1(CS(=O)(=O)O)C(=O)/C2=C\c1ccc(/C=C2/C(=O)C3(CS(=O)(=O)O)CCC2C3(C)C)cc1,14.9%
3,CCn1c(C2CCCN(C(=O)CCN3CCCCCC3=O)C2)nn(C)c1=O (centres undefined),20.9%
4,CN1C(=O)CCc2cc(NC(=O)c3ccnn3C)ccc21,26.8%
5,Cc1cc2cc(CNc3ncnc4c3nnn4C)ccc2[nH]1,9.49% [at 10 µM]
6,COc1ccc(C)cc1NC(=O)Nc1ccc(-c2nc(-c3cccc(Br)c3)co2)cc1,-11.7% [at 0.35 µM]
7,CC1CCCCN1CCNS(=O)(=O)c1cc(-c2nc(C(C)(C)C)cs2)cs1 (centres undefined),-20.5%
8,COc1ccc(-c2nc(N3CCC(Cc4ccccc4)CC3)c3ccccc3n2)cc1,16.4%
9,Cc1ccc(-c2coc(-c3ccc(NC(=O)Cc4cccs4)cc3)n2)cc1,-53.8% [at 0.68 µM]
10,COc1cccc(CNC2=NCCNC23CCN(S(=O)(=O)c2ccc(C(C)C)cc2)CC3)c1,-13.5% [at 0.35 µM]
11,Cc1nc(CCNC(=O)[C@H]2CCCN2S(=O)(=O)c2ccc(C(C)(C)C)cc2)cs1,7.93% [at 5 µM]
12,CCCCC(=O)N1CCC(C(=O)NCCc2csc(-c3ccccc3)n2)CC1,6.78% [at 2.6 µM]
13,CCc1nc(OCC(=O)Nc2ccc3c(c2)OCO3)c2ccccc2n1,23.2% [at 10 µM]
14,CCOC(=O)C1CCCN(S(=O)(=O)c2cc(-c3nc(C)c(C)s3)sc2C)C1 (centres undefined),14.9% [at 0.16 µM]
15,COc1ccc2c(c1)NC1(CCN(C(=O)c3ccc(C(C)(C)C)cc3)CC1)c1cccn1-2,-6.3% [at 0.35 µM]
16,CN1C(=O)CCc2cc(NC(=O)C3CCCO3)ccc21 (centres undefined),17.1%
17,COc1cccc(-c2nc(CN(c3ccc(C)cc3)S(=O)(=O)c3cccs3)c(C)o2)c1OC,2.85%
18,CCOc1ccc(N(Cc2nc(-c3ccccc3OCC)oc2C)S(=O)(=O)c2cccs2)cc1,8.57% [at 10 µM]
19,COc1ccc(N(Cc2nc(-c3ccccc3)oc2C)S(=O)(=O)c2cccs2)cc1,14.6%
20,COc1ccccc1-c1nc(Cn2nnc(-c3nc(-c4ccc(SC)cc4)no3)c2C)c(C)o1,10.9% [at 0.16 µM]
21,CCOc1ccc(NC(=O)Nc2ccc(-c3nc(-c4cc(C)ccc4C)co3)cc2)cc1,-9.48% [at 1.35 µM]
22,CCN1Cc2c(C(=O)Nc3ccc(C)cc3)ncn2-c2ccccc2S1(=O)=O,5.65%
23,CN1[C@H](CO)[C@@H]2c3ccccc3N(C(=O)C3CCCCC3)C[C@@H]21,65.5%
24,CC(C)n1c(C(=O)Nc2cccc(F)c2)nc2c1CCN(Cc1ccccc1)C2,12.5%
